Sm TGR block – S. mansoni TGR enzyme inhibition; 360,000 compounds, 3% hits; Potency, µM (top dose mostly 114 µM), for the others: at the top dose activity change, negative = inhibition, actives largely listed as inhibitors; Q962Y6; purified TGR, DTNB reduction, TNB absorbance 405 nm; note: % is set by controls: 0 for no effect and ±100 for the full control effect; nearly all actives have a fitted effect of over 60% in size
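Kinetic colorimetric format: TGR-catalysed, NADPH-driven DTNB reduction monitored via TNB absorbance. Enzyme dispensed at 20 nM; compound exposure 15 min at room temperature before reaction start.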
SARS PLP yeast – blocks SARS-CoV papain-like protease in a yeast assay; S. cerevisiae expressing SARS-CoV PLpro, growth rescue; 330,000 compounds, 0.19% hits; Potency, µM (top dose mostly 32.9 µM), for the others: at the top dose activity, positive = growth rescue, hits mostly activators; calls by dose curve; note: 0% is about no effect; nearly all actives have a fitted effect of over 55% in size
Pf growth 96h – P. falciparum growth inhibition at 96 hours. P. falciparum luciferase reporter growth, 96 h. Potency, µM (titrated, usually from 28.7 µM), without a hit: at the highest dose activity change, negative = inhibition, usual class: inhibitors. 320,000 compounds, 6.9% hits. AID 504834; note: % is set by controls: 0 for no effect and ±100 for the full control effect
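Parasite growth measured via integrated firefly luciferase reporter in P. falciparum. Infected erythrocytes at 2% hematocrit, 0.05% parasitemia final were treated 96 hours at 37 C under 5% CO2, and luminescence was read.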
Pf growth 48h – P. falciparum growth inhibition at 48 hours (one generation); Potency, µM (doses to about 28.7 µM), without a hit: top-dose activity change, negative = inhibition, actives largely listed as inhibitors; 310,000 compounds, 5.9% hits; AID 504832; P. falciparum luciferase growth in erythrocytes, 48 h; note: % is set by controls: 0 for no effect and ±100 for the full control effect
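Read-out is firefly luciferase luminescence from an integrated reporter in P. falciparum, so falling signal marks reduced parasite growth. Infected erythrocytes were at 2% hematocrit and 0.1% parasitemia (final) in Albumax-supplemented RPMI 1640.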
* = called active by the depositor; ! = not active in a repeat; [ ] = another dose, or the depositor's remark. In the library only some 12% were active in any assay of this set; here they are far more common. Unless noted, calls come from the whole dose curve; as a rule, active = well fitted curve in the direction sought with a large enough effect; inconclusive = small, poorly fitted or top-dose-only effect, or another doubt; inactive = no such curve, though single readings can be large; an effect the other way counts as inactive or inconclusive. Potency is the fitted concentration of half-maximal effect.

`Cc1cc(NC(=O)CSCC(=O)N(c2cccc(Cl)c2)C(C(=O)NC2CCCCC2)c2ccc(O)c(O)c2)no1` (stereo not drawn) gave Sm TGR block -15%, SARS PLP yeast -18%, Pf growth 96h 9.3µM* and Pf growth 48h inconclusive.
For O=C1CCCc2cc(S(=O)(=O)NCC3CCC(C(=O)NCc4ccccc4Cl)CC3)ccc2N1 (stereo not drawn) the results were Sm TGR block 2%.
`CC(=O)N1CCc2cc(C(=O)CN3CCN(c4ccccn4)CC3)ccc21` gave Sm TGR block 35µM*, SARS PLP yeast -1%, Pf growth 96h -13% and Pf growth 48h 50%.
`CC(=O)CCC(=O)N1CCCC(N2CCN(c3cccc(Cl)c3)CC2)C1` (stereo not drawn) gave Sm TGR block -4%, SARS PLP yeast 5%, Pf growth 96h 2% and Pf growth 48h -19%.
Screening C/C(=N\OC(=O)c1c(-c2c(F)cccc2Cl)noc1C)c1nccs1 returned Sm TGR block 7%, SARS PLP yeast 0%, Pf growth 96h inconclusive and Pf growth 48h 21%.
Screening O=C1c2ccccc2C(=O)C1(c1ccccc1)N1CCN(c2cccc(Cl)c2)CC1 returned Sm TGR block 3%.
`CCNc1oc(-c2ccccc2F)nc1S(=O)(=O)c1ccccc1` gave Sm TGR block 40µM*, SARS PLP yeast 0%, Pf growth 96h inconclusive and Pf growth 48h -3%.
C/C(=N\NC(=O)c1ccc([N+](=O)[O-])cc1)c1c(O)cc(C)oc1=O was read as Sm TGR block -3%, SARS PLP yeast -7%, Pf growth 96h 7% and Pf growth 48h -14%.
Screening N#Cc1ccccc1NC(=S)NC(=O)c1cccs1 returned Sm TGR block 3.5µM*, SARS PLP yeast -16%, Pf growth 96h 4% and Pf growth 48h 22%.
`CC(=O)OC(C(=O)NCc1ccco1)c1ccncc1` (stereo not drawn) gave Sm TGR block 45µM*, SARS PLP yeast -4%, Pf growth 96h -12% and Pf growth 48h 18%.
`CCN(CC)c1ccc(NC(=O)CCCN2C(=O)C(c3ccccc3)Oc3cccnc32)c(C)c1` (stereo not drawn) gave Sm TGR block -6%.
`OCCN1CCN(CC(O)COc2ccc(C34CC5CC(CC(C5)C3)C4)cc2)CC1` (stereo not drawn) gave Sm TGR block 0%, SARS PLP yeast -9%, Pf growth 96h 12µM* and Pf growth 48h inconclusive.
Screening COc1ccccc1NC(=O)C1=C(C)Nc2nc3ccccc3n2C1c1cccc(OC)c1OC (stereo not drawn) returned Sm TGR block -2%.
For CN1CCc2c(sc3nc(SCC(N)=O)n(-c4ccc(Cl)cc4)c(=O)c23)C1 the results were Sm TGR block inconclusive, SARS PLP yeast 0%, Pf growth 96h inconclusive and Pf growth 48h 29%[0.00184 µM].
Cn1c(C(=O)N2CCCC2)cc2c(=O)n(C)c3ccccc3c21 was read as Sm TGR block -14%, SARS PLP yeast 12% and Pf growth 96h -21%.
`Cc1ccc(S(=O)(=O)N2CCN(C(=O)/C=C/c3ccccc3)CC2)cc1C` gave Sm TGR block -1%, SARS PLP yeast -3%, Pf growth 96h 13µM* and Pf growth 48h 4.1µM*.
COc1ccccc1CCNC(=O)Cc1c(C)c2cc3c(C(C)(C)C)coc3c(C)c2oc1=O was read as Sm TGR block -9%.
COc1ccc(/C=C/CN2CCC(n3nccc3NC(=O)C3CCCC3)CC2)cc1 was read as Sm TGR block 0%, SARS PLP yeast 1%, Pf growth 96h 8% and Pf growth 48h inconclusive.
Screening Clc1ccc(CCNC(c2nnc(-c3ccccc3)o2)c2ccccc2Cl)cc1 (stereo not drawn) returned Sm TGR block 15%.
Screening O=C(Nc1ccc2ccccc2c1)[C@@H]1C[C@H]1[C@@H](NP(=O)(c1ccccc1)c1ccccc1)c1ccccc1 returned Sm TGR block -8%, SARS PLP yeast -17%, Pf growth 96h inconclusive and Pf growth 48h 9.3µM*.
CCOc1ccc2c(c1)c(N=NC(N)=S)c(O)n2C was read as Sm TGR block 2%, SARS PLP yeast 0%, Pf growth 96h 5.2µM* and Pf growth 48h 9.3µM*.
Screening COc1ccc(NC(=O)c2oc3ccc(S(=O)(=O)N(C)C4CCCCC4)cc3c2C)cc1Cl returned Sm TGR block -1%.
COc1cccc2cc(-c3nnc(-c4ccc(Cl)cc4)o3)c(=O)oc12 was read as Sm TGR block 6%.
`CC(C)(C)NC(=O)NC(=O)C[n+]1ccc(Cc2ccc([N+](=O)[O-])cc2)cc1` gave Sm TGR block -25%, SARS PLP yeast 1%, Pf growth 96h inconclusive and Pf growth 48h 9.3µM*.
For CC1(C)CC(=O)C2=C(C1)Nc1ccccc1N(C(=O)C1CC1)C2c1ccco1 (stereo not drawn) the results were Sm TGR block -29%[57.1 µM], SARS PLP yeast 1%, Pf growth 96h 50% and Pf growth 48h -17%.
COc1ccc(S(=O)(=O)N2CCOC23CCN(S(=O)(=O)c2ccc(Cl)cc2)CC3)cc1 was read as Sm TGR block -16%, SARS PLP yeast -5%, Pf growth 96h inconclusive and Pf growth 48h 12µM*.
O=C(/C=C/c1ccco1)N1CCN(S(=O)(=O)c2ccc(F)c(F)c2F)CC1 was read as Sm TGR block 5µM*, SARS PLP yeast 0%, Pf growth 96h inconclusive and Pf growth 48h inconclusive.
Screening S=C1NCN(Cc2ccco2)CN1 returned Sm TGR block -5%, SARS PLP yeast 1%, Pf growth 96h 61% and Pf growth 48h 40%.
Screening C[c-]1[c-](C)[c-](C)[c-](C)[c-]1C.[Fe].c1cc2nccc(N3CCCC3)[c-]2c1 (stereo not drawn) returned Sm TGR block 3.2µM*!, SARS PLP yeast 6%, Pf growth 96h inconclusive and Pf growth 48h inconclusive.
`O=C1C(Cc2c[nH]c3ccccc23)NC(=S)N1Cc1ccccc1` (stereo not drawn) gave Sm TGR block -6%, SARS PLP yeast -2%, Pf growth 96h 13µM* and Pf growth 48h inconclusive.
Screening O=C(COc1ccc(S(=O)(=O)NC2CCCCC2)cc1)NC1CC1 returned Sm TGR block 2%, SARS PLP yeast -3%, Pf growth 96h -2% and Pf growth 48h 24%.
Screening C=C1CC(C)OC(c2ccccc2OCC(O)CN2CCCCC2)C1 (stereo not drawn) returned Sm TGR block -7%, SARS PLP yeast -1%, Pf growth 96h 18% and Pf growth 48h 15µM*.
`NS(=O)(=O)c1cccc(Nc2nc3ccccc3nc2NS(=O)(=O)c2ccc(Cl)cc2)c1` gave SARS PLP yeast -2%.
Screening CC1Cc2ccccc2N1C(=O)CSc1nnc2n1C(C)(C)Cc1ccccc1-2 (stereo not drawn) returned Sm TGR block 0%, SARS PLP yeast 2%, Pf growth 96h 2.6µM* and Pf growth 48h inconclusive.
Screening Cn1c(SCC(=O)N2CCCc3ccccc32)ncc(C(=O)Nc2ccc(Cl)cc2)c1=O returned Sm TGR block -3%.

Screens: PubChem BioAssay, National Center for Advancing Translational Sciences (NCATS)
